Screen size: about 310,000 compounds; about 2,200 (0.71%) showed an effect of 50% or more. Effects have a minus sign here. What follows is part of a selection rich in strong results, with near analogues and random picks from the rest.
The molecules below were run against human ether-à-go-go-related gene (hERG) potassium channel (human, UniProt Q12809) (assay: primary screen, population patch clamp on CHO cells stably expressing hERG; higher = less effect of the substance).
human ether-à-go-go-related gene (hERG) potassium channel, sequence (Q12809 whole entry, looked up): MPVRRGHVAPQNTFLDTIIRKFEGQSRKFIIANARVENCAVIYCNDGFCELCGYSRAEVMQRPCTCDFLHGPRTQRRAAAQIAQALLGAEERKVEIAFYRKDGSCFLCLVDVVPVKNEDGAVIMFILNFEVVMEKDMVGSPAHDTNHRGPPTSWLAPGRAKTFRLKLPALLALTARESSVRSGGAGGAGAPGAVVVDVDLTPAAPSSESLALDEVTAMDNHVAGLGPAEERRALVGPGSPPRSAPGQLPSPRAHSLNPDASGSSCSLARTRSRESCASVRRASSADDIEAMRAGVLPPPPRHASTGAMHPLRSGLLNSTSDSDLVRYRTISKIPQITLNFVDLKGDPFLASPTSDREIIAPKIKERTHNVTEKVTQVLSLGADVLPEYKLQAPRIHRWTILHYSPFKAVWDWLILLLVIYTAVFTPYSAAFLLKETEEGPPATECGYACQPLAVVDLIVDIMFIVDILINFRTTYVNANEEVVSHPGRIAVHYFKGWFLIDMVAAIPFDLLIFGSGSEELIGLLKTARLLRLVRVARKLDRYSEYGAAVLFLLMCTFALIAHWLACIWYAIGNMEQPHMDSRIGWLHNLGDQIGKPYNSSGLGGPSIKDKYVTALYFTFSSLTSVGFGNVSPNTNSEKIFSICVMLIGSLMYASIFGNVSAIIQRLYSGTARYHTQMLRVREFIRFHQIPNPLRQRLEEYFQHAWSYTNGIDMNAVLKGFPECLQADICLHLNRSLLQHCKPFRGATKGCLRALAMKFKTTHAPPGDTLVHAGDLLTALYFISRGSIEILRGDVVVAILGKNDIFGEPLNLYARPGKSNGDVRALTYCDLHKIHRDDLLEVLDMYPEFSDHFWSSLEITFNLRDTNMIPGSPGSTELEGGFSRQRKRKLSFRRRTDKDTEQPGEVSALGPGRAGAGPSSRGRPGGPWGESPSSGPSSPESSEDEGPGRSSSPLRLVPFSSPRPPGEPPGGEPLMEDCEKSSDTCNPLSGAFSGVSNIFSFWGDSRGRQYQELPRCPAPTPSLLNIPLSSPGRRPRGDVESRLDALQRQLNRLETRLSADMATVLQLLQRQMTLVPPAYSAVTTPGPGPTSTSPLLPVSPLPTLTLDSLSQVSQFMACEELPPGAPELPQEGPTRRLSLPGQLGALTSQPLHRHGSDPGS

SMILES	hERG current change (%, negative = inhibition) at 1uM [%]
CCN(CC(=O)NCCc1ccc(F)cc1)Cc1nc2ccccc2c(=O)[nH]1	1.66
Cc1nnc(NCc2n[nH]c(=O)c3ccccc23)c2ccccc12	9.65
O=C(N/N=C(\CC(=O)c1cccs1)C(F)(F)F)c1cccnc1	12.7
Cc1cccc(COc2coc(CN3CCN(C(=O)c4ccco4)CC3)cc2=O)c1	-7.28
COc1ccc(CN2CCCC(C(=O)c3ccc(Cl)cc3)C2)c(O)c1 (stereo not shown)	-21.3
CCOC(=O)C1CCN(C2CC(=O)N(c3ccc(OCC)cc3)C2=O)CC1 (stereo not shown)	2.22
CC(Sc1nc2ccc(Br)cc2[nH]1)C(=O)O (stereo not shown)	-11.3
CCN(CC)CCCNC(=O)c1nn(-c2ccc(OC)cc2OC)c(=O)c2ccccc12	8.97
COc1ccccc1NC(=O)C(C)N1CCN(C/C=C/c2ccccc2)CC1 (stereo not shown)	-75.2
O=C(/C=C/c1cccc(F)c1)N1CCN(c2ncccn2)CC1	12.4
COc1ccccc1NC(=O)CN1CCN(CC(=O)Nc2ccc(OC)c(OC)c2)CC1	12
O=C(Nc1nc2ccccc2n1CCN1CCCCC1)c1ccc(Cl)cc1	-5.1
COc1ccc(/C=C/CN2CCC(n3nccc3NC(=O)C3CCCC3)CC2)cc1	-92.1
CCCc1cc(=O)[nH]c(SCC(=O)NC)n1	-0.511
CCN(CC(=O)NCc1ccc(Cl)cc1)C(=O)CCC(=O)c1ccc(C)cc1	-8.96
Oc1ccccc1-[n+]1c(-c2ccccc2)cc(-c2ccccc2)cc1-c1ccccc1.[O-][Cl+3]([O-])([O-])[O-]	-40.5
CC1CN(C(=O)Nc2ccc(F)cc2F)CC(C)O1 (stereo not shown)	-1.61
COc1ccc(-c2c[n+]3c4n2CCCCC4=C(c2ccc(Br)cc2)C3)cc1.[Br-]	-79.6
O=C(Nc1ccc(-c2csc(-c3ccccc3)n2)cc1)c1ccccc1Cl	16.9
Cc1ccc(NC(=O)NCCCCc2ccccc2)cc1	14.4
CC1CCCCN1CCNC(=O)CC1Oc2ccccc2NC1=O (stereo not shown)	5.21
CCCCOc1ccc(Cc2c(COCC)[nH]c(=S)[nH]c2=O)cc1	13

SMILES	hERG current change (%, negative = inhibition) at 1uM [%]
CCOC(=O)C1(Cc2ccc(Cl)cc2)CCN(C(=O)c2cscn2)CC1	-12.4
CCCCn1c(N)c(N(CC(C)C)C(=O)c2cccc(S(=O)(=O)N3CCCCCC3)c2)c(=O)[nH]c1=O	4.52
O=C(NCCS(=O)(=O)N1CCN(c2ccccc2)CC1)C1CC(=O)N(c2ccccc2)C1 (stereo not shown)	18
CCNc1nc(N2CCCC2)nc(N2CCCC2)n1	0.687
O=C(NCC(=O)N1CCN(c2cccc(Cl)c2)CC1)c1ccc(Br)o1	-57.5
Cc1ccccc1OCCC(=O)Nc1ccc(S(=O)(=O)N(C)C2CCN(C)CC2)cc1	20.4
COc1cccc(N2CC(O)=C(c3nc4ccccc4c(=O)[nH]3)C2=N)c1	6.93
Cc1ccc(NC(=O)/C(=C/c2cccs2)NC(=O)c2ccco2)cc1	17
CCOc1cccc(-c2nn3c(-c4cc(C)[nH]n4)nnc3s2)c1	-8.21
Cc1c(C(=O)OCC(=O)NCc2ccco2)oc2ccccc12	10.1
COC(=O)C1=C(C)NC(=O)C1(Nc1nccs1)C(F)(F)F (stereo not shown)	8.37
CCOC(=O)C1(CCOc2ccccc2)CCN(Cc2cccc(F)c2)CC1	-7.5
O=C(CN1C(=O)NC2(CCCCC2)C1=O)NCCC1=CCCCC1	14.5
OCC1(Cc2cccc(C(F)(F)F)c2)CCN(Cc2cc(F)cc(F)c2)CC1	4.2
O=C(Nc1ccc2nc3n(c(=O)c2c1)CCCCC3)c1ccccc1[N+](=O)[O-]	14.6
Cn1c(CN2CCCCC2)nc2cc([N+](=O)[O-])ccc21	-2.57
COCCNC(=O)c1cccc(OC2CCN(Cc3ccc(OC(F)F)cc3)CC2)c1	-75.4
CC(COc1ccccc1)N1CCC(CO)(CCc2ccccc2)CC1 (stereo not shown)	-84.8
CCCCn1c(SCC(=O)NCc2ccco2)nc2c(sc3ccccc32)c1=O	-4.7
COC(=O)c1c(NC(=O)c2nn(C)cc2Cl)sc2c1CCCC2	19.3
O=C1CC2(CCN(C(=O)c3ccccc3Br)CC2)Oc2ccccc21	-51.4
COc1cc(OC)cc(C(=O)NCCCN2CCN(CCCNC(=O)c3cc(OC)cc(OC)c3)CC2)c1	-18.8

SMILES	hERG current change (%, negative = inhibition) at 1uM [%]
CCOC(=O)c1c(CN2CCCCC2)n(C)c2cc(Br)c(OC)cc12	9.14
CSc1ccccc1-n1nnnc1SCC(=O)Nc1ccccc1C	-9.11
CCOC(=O)c1cc(S(=O)(=O)N2CCN(Cc3ccccc3)CC2)cn1C	7.46
Cc1nnc2ccc(-c3cccc(NC(=O)c4ccc(Br)o4)c3)nn12	-52.2
COc1ccc(-c2nc(-c3cccs3)c(-c3cccs3)[nH]2)cc1OC	20.3
O=C(Nn1c(O)c(C=C2N=c3ccccc3=N2)sc1=S)c1ccccc1Cl	0.388
COc1ccc(S(=O)(=O)N2CCCC(N(C)CCc3ccccc3)C2)cc1OC (stereo not shown)	-26.5
CCOc1ccc(C(=O)N2CCN(c3ccccc3)CC2)cc1	-0.559
Cc1ccc(S(=O)(=O)NCCC(=O)OCC(=O)N(Cc2ccccc2)C(C)(C)C)cc1C	-0.298
O=C(Cn1nc(-c2ccccc2)ccc1=O)Nc1ccc(-n2cnnn2)cc1	9.23
COc1cc2cc(CN(CCN3CCCC3)C(=O)Nc3ccc(F)cc3)c(=O)[nH]c2cc1OC	3.06
COc1ccc(NC(=O)CCCn2cc([N+](=O)[O-])cn2)cc1	1.91
Cc1ccc(S(=O)(=O)N(CC(=O)NCc2ccncc2)Cc2ccc(F)cc2)cc1	-75
COc1ccc(F)cc1C(=O)C1CCCN(Cc2cccn2-c2cccnc2)C1 (stereo not shown)	5.09
COc1cc(OC)cc(C(=O)OCC(=O)N(C)c2ccccc2)c1	9.32
CN(C)CCCNCC(=O)Nc1ccc(Cl)cc1C(=O)c1ccccc1.O=C(O)C(=O)O	-21.2
O=C(CSc1ccc2nnc(-c3ccccn3)n2n1)NCc1ccc2c(c1)OCO2	-65.8
CCn1c(/C=C/Nc2ccccc2)[n+](CC)c2ccc(C(=O)OCC(F)(F)F)cc21.[I-]	-90.5
O=C(C1CCN(CC2CC=CCC2)CC1)N(CCc1ccccc1)Cc1ccccc1 (stereo not shown)	-47
CCCCN(C)C(=O)c1nc2ccccn2c1CN1CCSCC1	12.1
CN(C)/C=N/c1ncc(C(=O)c2ccc(Cl)cc2Cl)s1	-4.09
Cc1ccc(NC(=O)C(C)Sc2nnc(-c3cccnc3)n2-c2ccccc2)cc1 (stereo not shown)	-86.2

SMILES	hERG current change (%, negative = inhibition) at 1uM [%]
CCC(=O)N1CCc2cc(S(=O)(=O)NC(C(=O)NCc3ccc(C)cc3)C(C)C)ccc21 (stereo not shown)	1.57
Cc1cc(Br)ccc1OCCOCCN1CCCC1.O=C(O)C(=O)O	-9.41
O=C(CN1CCN(C(=O)c2cncn2-c2ccccc2)CC1)Nc1ccccc1Cl	-83.4
COc1cc(Br)c(C(=O)c2nccc3cc(OC)c(OC)cc23)cc1OC	10.6
COc1ccc(CNC(=O)C(C)Sc2nc3ccccc3c(=O)n2CC2CCCO2)cc1 (stereo not shown)	-17.5
Nc1nc(CN2CCN(c3ccccc3F)CC2)nc(Nc2ccccc2)n1	0.21
CSc1ccc(/C=C(\NC(=O)c2ccccc2)C(=O)NCCN2CCOCC2)cc1	-44.3
COc1ccccc1CN1CCC(n2nccc2NC(=O)CCc2ccccc2)CC1	7.89
Cc1ccsc1C(=O)C1CCCN(Cc2cccn2-c2ccc(Cl)cn2)C1 (stereo not shown)	-84.3
O=C(CCN1CCN(c2ccccc2)CC1)Nc1ccc(Cl)cc1	9.14
O=C(CSc1ccc2nnc(-c3ccccn3)n2n1)N1CCOCC1	6.32
CCCCNC(=O)CCCN1C(=O)c2cccnc2Sc2ccccc21	14.1
CSc1nn(-c2ccc(C(=O)OC(C(=O)NC(N)=O)C(C)C)cc2)c(=S)s1 (stereo not shown)	9.82
COc1ccc(CC2(CO)CCN(Cc3cnn(-c4ccccc4)c3)CC2)cc1	-57.2
COc1ccc(/C=N/NC(=O)c2cccnc2)cc1CN1CCN(c2ccc(F)cc2)CC1	-0.578
CCOC(=O)C1(CCc2ccccc2)CCN(C2Cc3ccccc3C2)CC1	-18.7
O=C(CN1CCN(c2ccc(Cl)cc2)CC1)c1ccc2c(c1)OCO2	1.86
CCOC(=O)c1c(NC(=S)Nc2ccc(Cl)cc2)sc2c1CCN(C)C2	-57.4
CC(C)(C)NC(=O)c1c(F)c(F)c(F)c(F)c1F	4.34
CCOC(=O)N/N=C/c1cccnc1	5
COCCn1nnnc1C(c1ccc(OC)cc1OC)N1CCN(c2ccccc2F)CC1.Cl (stereo not shown)	-2.19
Cc1ccc(N=C2NC(=O)C(CC(=O)O)S2)cc1 (stereo not shown)	8.56

Reference: publication PMC4336329 (PLoS ONE, 2015)
